# Experimental data: a collection of fitness landscapes (doi:10.1016/j.celrep.2020.107928)
# Whole data set: some 81,000 sequences, median “one-hybrid fitness for binding parS DNA” near -0.17, cut for the highest 2% near 0.51. Only a selection was taken, and the highest values are over-represented in it overall.
# B1: Caulobacter ParB omega fusion; a variant is named by its letters at X, in order, B8GW30 (parent)
# chain: MESVVVGEPGMSEGRRGLGRGLSALLGEVDAAPAQAPGEQLGGSREAPIEILQRNPDQPRRTFREEDLEDLSNSIREKGVLQPILVRPSPDTAGEYQIVAGERAWRAAQRAGLKTVPIMVRELDDLAVLEIGIIENVQRADLNVLEEALSYKVLMEKFERTQENIAQTIGKSXSHVANXMRLLXLPDEVQSYLVSGELTAXHARAIAAAADPVALAKQIIEGGLSVRETEALARKAPNLSAGKSKGGRPPRVKDTDTQALESDLSSVLGLDVSIDHRGSTGTLTITYATLEQLDDLCNRLTRGI
# Variants of: B1
# Test: one-hybrid fitness for binding parS DNA (scaled: cognate 1, non-cognate 0); higher = stronger binding
# Details: with parS DNA site
# In short: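 Selection: bacterial one-hybrid in E. coli USO, HIS3 reporter with the site 19 bp from the promoter, 48 hours at 37°C on M9-minus-histidine plus 0.1 mM IPTG and 5 mM 3-AT. Libraries were Caulobacter ParB with four randomised specificity codons, sequenced on Illumina before and after selection. Fitness is the rescaled log change in variant-to-wild-type read ratio, anchored to the cognate and non-cognate sites.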
row,Variant,one-hybrid fitness for binding parS DNA
1,DQQL,≤ 0.2
2,GHWC,≤ 0.2
3,KPDR,≤ 0.2
4,TRSC,≤ 0.2
5,NTIS,≤ 0.2
6,RWCA,0.317
7,RCCA,0.677
8,RGCA,≤ 0.2
9,RTCA,0.572
10,RKCA,0.503
11,RNCA,0.348
12,RMCA,0.633
13,RPCA,≤ 0.2
14,RSCA,0.579
15,QSLF,≤ 0.2
16,QAWS,≤ 0.2
17,ATLF,≤ 0.2
18,PAPL,≤ 0.2
19,PDPW,≤ 0.2
20,DFDR,≤ 0.2
21,QQYT,≤ 0.2
22,KPHF,≤ 0.2
23,RHCA,0.55
24,DHCA,≤ 0.2

row,Variant,one-hybrid fitness for binding parS DNA
1,LGTH,≤ 0.2
2,RQTN,0.43
3,RQTT,0.929
4,RQTF,0.211
5,RQTG,1.01
6,RQTH,≤ 0.2
7,RQTM,0.331
8,RQTC,0.966
9,RQTK,≤ 0.2
10,RQTQ,≤ 0.2
11,RQTD,0.217
12,RQTS,0.984
13,RQTP,≤ 0.2
14,KANM,≤ 0.2
15,NRAG,≤ 0.2
16,PIVT,≤ 0.2
17,QDIR,≤ 0.2
18,IPSC,≤ 0.2
19,PVWG,≤ 0.2
20,CTRC,≤ 0.2
21,QFWR,≤ 0.2
22,VWSI,≤ 0.2
23,QVFN,≤ 0.2
24,NFDC,≤ 0.2

row,Variant,one-hybrid fitness for binding parS DNA
1,RFDF,≤ 0.2
2,RFDC,0.793
3,RFNE,≤ 0.2
4,RFNC,0.94
5,AFNC,≤ 0.2
6,PPHC,≤ 0.2
7,DNGY,≤ 0.2
8,RIHK,≤ 0.2
9,RILR,≤ 0.2
10,RIYC,0.964
11,RINF,0.201
12,RIHQ,≤ 0.2
13,RINM,0.381
14,RILC,0.97
15,RIYQ,≤ 0.2
16,RIYR,≤ 0.2
17,RILM,0.333
18,RINC,0.955
19,RIHC,0.977
20,RNGM,≤ 0.2
21,LKKY,≤ 0.2
22,QVQI,≤ 0.2
23,YEHV,≤ 0.2
24,QGHV,≤ 0.2

row,Variant,one-hybrid fitness for binding parS DNA
1,HFFL,≤ 0.2
2,LRSA,≤ 0.2
3,AADE,≤ 0.2
4,CFNA,≤ 0.2
5,WWKS,≤ 0.2
6,ECSL,≤ 0.2
7,PWPM,≤ 0.2
8,PHSN,≤ 0.2
9,LVPK,≤ 0.2
10,MIPM,≤ 0.2
11,QNKH,≤ 0.2
12,NKQR,≤ 0.2
13,RIDC,0.866
14,RICP,≤ 0.2
15,RIRQ,≤ 0.2
16,RIDQ,≤ 0.2
17,RISP,0.209
18,RIRF,0.247
19,RICC,0.92
20,RIDK,≤ 0.2
21,RISH,0.259
22,RISC,0.969
23,RICF,0.282
24,RIRC,0.847

row,Variant,one-hybrid fitness for binding parS DNA
1,QALV,≤ 0.2
2,MYER,≤ 0.2
3,ARTT,≤ 0.2
4,ANKV,≤ 0.2
5,AYCY,≤ 0.2
6,ALWS,≤ 0.2
7,ECMV,≤ 0.2
8,RYKR,≤ 0.2
9,RYVC,0.907
10,RYKM,0.369
11,RYVQ,≤ 0.2
12,RYVF,≤ 0.2
13,RYKC,0.752
14,TTLV,≤ 0.2
15,RFFT,0.582
16,DFAT,≤ 0.2
17,RFAT,0.79
18,NFAT,≤ 0.2
19,RFFF,≤ 0.2
20,RFFM,≤ 0.2
21,QAHK,≤ 0.2
22,TRYI,≤ 0.2
23,RYKD,≤ 0.2
24,RYYY,0.462

row,Variant,one-hybrid fitness for binding parS DNA
1,RYKY,0.514
2,RYVS,0.976
3,RYVY,0.357
4,RYKS,0.793
5,RYVN,0.364
6,RYVH,0.253
7,RYKP,≤ 0.2
8,TITP,≤ 0.2
9,LFYR,≤ 0.2
10,HYYD,≤ 0.2
11,DGDR,≤ 0.2
12,RIDG,0.831
13,RIDP,≤ 0.2
14,RINR,≤ 0.2
15,RIDN,0.388
16,RING,1.03
17,RINE,≤ 0.2
18,QLMK,≤ 0.2
19,SRNE,≤ 0.2
20,GGVR,≤ 0.2
21,RPWS,≤ 0.2
22,RCWS,1.09
23,RMWS,1.05
24,RSWD,≤ 0.2

row,Variant,one-hybrid fitness for binding parS DNA
1,RMWD,≤ 0.2
2,RSWS,0.989
3,RCWN,0.401
4,RMWP,≤ 0.2
5,RSWP,≤ 0.2
6,PQAF,≤ 0.2
7,RMKV,≤ 0.2
8,CHNG,≤ 0.2
9,TAAQ,≤ 0.2
10,SDSD,≤ 0.2
11,GVLC,≤ 0.2
12,RKKA,0.846
13,RKVA,0.527
14,TGNL,≤ 0.2
15,DKAR,≤ 0.2
16,AWNT,≤ 0.2
17,KHTD,≤ 0.2
18,YNPS,≤ 0.2
19,QHAY,≤ 0.2
20,RQLF,0.241
21,RTAM,0.311
22,RTAG,1
23,RTFG,1.01
24,RTAH,0.21

row,Variant,one-hybrid fitness for binding parS DNA
1,RTFY,0.479
2,RTFK,≤ 0.2
3,TEAR,≤ 0.2
4,CSDF,≤ 0.2
5,IWPL,≤ 0.2
6,CTLY,≤ 0.2
7,PPSK,≤ 0.2
8,YQCG,≤ 0.2
9,NLVA,≤ 0.2
10,RLVA,0.567
11,RLKA,0.796
12,CLKA,≤ 0.2
13,DLVA,≤ 0.2
14,ALKA,≤ 0.2
15,LHAG,≤ 0.2
16,QGGK,≤ 0.2
17,TMSY,≤ 0.2
18,QLMM,≤ 0.2
19,SQKG,≤ 0.2
20,RPVC,≤ 0.2
21,RSVC,0.775
22,RCVC,0.965
23,REVC,≤ 0.2
24,RSVH,≤ 0.2

row,Variant,one-hybrid fitness for binding parS DNA
1,RSVD,≤ 0.2
2,AWDA,≤ 0.2
3,HGSI,≤ 0.2
4,DKKR,≤ 0.2
5,SPNA,≤ 0.2
6,LWAR,≤ 0.2
7,VAPG,≤ 0.2
8,RNAY,0.359
9,RNFG,0.662
10,RNAG,0.853
11,RNFY,≤ 0.2
12,RNFR,≤ 0.2
13,RNAR,≤ 0.2
14,NIRE,≤ 0.2
15,HAKP,≤ 0.2
16,CTSH,≤ 0.2
17,HSAT,≤ 0.2
18,REAF,≤ 0.2
19,LGNC,≤ 0.2
20,RMKP,≤ 0.2
21,RMVL,≤ 0.2
22,RMKG,0.929
23,RMKR,≤ 0.2
24,RMVG,0.971

row,Variant,one-hybrid fitness for binding parS DNA
1,RMVK,≤ 0.2
2,FQCR,≤ 0.2
3,TNCV,≤ 0.2
4,IAED,≤ 0.2
5,TLGD,≤ 0.2
6,IMTY,≤ 0.2
7,HASR,≤ 0.2
8,WPLT,≤ 0.2
9,RVGW,0.209
10,RLLY,0.505
11,RLSP,≤ 0.2
12,RLLK,≤ 0.2
13,RLSC,0.98
14,RLSH,0.266
15,RLCY,0.485
16,RLLC,1
17,RLHN,0.442
18,RLCC,0.995
19,RLHC,0.973
20,RLHD,≤ 0.2
21,RLCR,≤ 0.2
22,QRLD,≤ 0.2
23,GQHW,≤ 0.2
24,KKGT,≤ 0.2

row,Variant,one-hybrid fitness for binding parS DNA
1,PNTI,≤ 0.2
2,NASI,≤ 0.2
3,HCLN,≤ 0.2
4,TCIV,≤ 0.2
5,HMWR,≤ 0.2
6,YTVS,≤ 0.2
7,RLRQ,≤ 0.2
8,RLYK,≤ 0.2
9,RLYR,0.23
10,RLRN,0.432
11,RLRC,0.846
12,RLYC,1.01
13,WPPM,≤ 0.2
14,YLAL,≤ 0.2
15,RVHP,≤ 0.2
16,RVHT,0.927
17,RVSK,≤ 0.2
18,RVRK,≤ 0.2
19,RVYT,0.93
20,RVRQ,≤ 0.2
21,RVST,0.92
22,RVYK,≤ 0.2
23,RVSF,0.224
24,RVYF,0.25

row,Variant,one-hybrid fitness for binding parS DNA
1,RVRT,0.825
2,RVHD,≤ 0.2
3,GPPY,≤ 0.2
4,YVGI,≤ 0.2
5,QTHG,≤ 0.2
6,FAKY,≤ 0.2
7,LKTR,≤ 0.2
8,PGLR,≤ 0.2
9,RVWT,0.886
10,RVLT,0.92
11,RVWR,≤ 0.2
12,RVQN,0.417
13,RVLQ,≤ 0.2
14,RVLM,0.309
15,RVDD,≤ 0.2
16,RVWF,0.25
17,RVQT,0.913
18,RVDT,0.741
19,RVQP,≤ 0.2
20,RVDH,≤ 0.2
21,PFSC,≤ 0.2
22,GKMI,≤ 0.2
23,LFDL,≤ 0.2
24,TQEV,≤ 0.2

row,Variant,one-hybrid fitness for binding parS DNA
1,RKRY,0.422
2,FSIS,≤ 0.2
3,RVNT,0.899
4,RVCM,0.382
5,RVNP,≤ 0.2
6,RVGT,0.924
7,RVGN,0.451
8,RVCT,0.926
9,RVGD,≤ 0.2
10,RVCY,0.462
11,RVNH,≤ 0.2
12,PRGK,≤ 0.2
13,VWDG,≤ 0.2
14,IEKT,≤ 0.2
15,VALY,≤ 0.2
16,GQET,≤ 0.2
17,SLYK,≤ 0.2
18,GKPL,≤ 0.2
